The values that follow come from PubChem BioAssay (NCI).

“And” between values parts separate entries of the source, which are not always exact repeats. Equal entries are not always repeated. Compounds without any hit were thinned out: in the full panel of roughly 83,000, 20% have a hit.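 Single-concentration screen, 48 h exposure, 96-well plates. Endpoint: percent growth. Below 10 = active.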 Unmarked numbers belong to inactive results. The source made the active and inactive calls.

Test systems include NCI-H226 lung; NCI-H322M lung; NCI-H460 lung; HOP-92 NSCLC; NCI-H522 lung; 786-0 renal; COLO 205 colon; DU-145 prostate; K-562 leukemia; MALME-3M melanoma; MDA-MB-231 breast; RXF 393 renal; SF-268 CNS; SF-295 CNS; SF-539 CNS; UACC-257 melanoma; A549/ATCC NSCLC; HOP-62 NSCLC.
Common to all, as to assay: NCI-60 one-dose screen, 48 h (100 = growth as untreated, 0 = no growth, -100 = all killed)
In another assay the test system is NCI-H23 lung. The settings on record: 10 µM unless noted.
The next assay concerns M14 melanoma. The settings on record: 10 µM unless noted.

As for `c1ccc2c(c1)sc1ccccc12`, the growth with NCI-H23 lung is 99.8%; in the assay with NCI-H226 lung (10 µM unless noted) it was 94.7%; in the assay on NCI-H322M lung (10 µM unless noted), 95.7%; in the assay with NCI-H460 lung (10 µM unless noted) it was 109%; in the assay with HOP-92 NSCLC (10 µM unless noted), 74.7%; in the assay on NCI-H522 lung (10 µM unless noted), 98.9%. The growth in the assay with 786-0 renal (10 µM unless noted) is 105%; in the assay with COLO 205 colon (10 µM unless noted), 98.6%; with DU-145 prostate (10 µM unless noted), 110%; with K-562 leukemia (10 µM unless noted), 105%; in the assay with MALME-3M melanoma (10 µM unless noted) it was 84%; with MDA-MB-231 breast (10 µM unless noted), 93.8%. Moreover, the growth with RXF 393 renal (10 µM unless noted) is 107%; in the assay with SF-268 CNS (10 µM unless noted) it was 109%; in the assay with SF-295 CNS (10 µM unless noted), 101%; in the assay with SF-539 CNS (10 µM unless noted) it was 93.9%; in the assay with UACC-257 melanoma (10 µM unless noted), 109%; with M14 melanoma, 94%.

As for `CCC(=O)C(CC(C)[N+](C)(C)C)(c1ccccc1)c1ccccc1` (stereo not given), the growth in the assay with NCI-H23 lung was 91.7%; in the assay on NCI-H226 lung (10 µM unless noted), 87.8%; in the assay on NCI-H322M lung (10 µM unless noted) it was 103%; with NCI-H460 lung (10 µM unless noted) it was 106%; in the assay on HOP-92 NSCLC (10 µM unless noted) it was 103%; with NCI-H522 lung (10 µM unless noted), 86.1%. Further, the growth in the assay with A549/ATCC NSCLC (10 µM unless noted) was 95.8%; in the assay with 786-0 renal (10 µM unless noted) it was 92.9%; with COLO 205 colon (10 µM unless noted), 85.8%; in the assay on DU-145 prostate (10 µM unless noted), 112%; with K-562 leukemia (10 µM unless noted) it was 103%; with MALME-3M melanoma (10 µM unless noted) it was 106%. Besides, the growth in the assay on RXF 393 renal (10 µM unless noted) is 104%; in the assay with SF-268 CNS (10 µM unless noted), 103%; in the assay with SF-295 CNS (10 µM unless noted), 95.3%; in the assay on SF-539 CNS (10 µM unless noted), 96.6%; in the assay on UACC-257 melanoma (10 µM unless noted), 94.7%; with M14 melanoma it was 96.2%.

Turning to `O=C(O)CCCc1ccc(N(CCCl)CCCl)cc1`, the growth was 78.7% and 88.2% in the assay on NCI-H226 lung (10 µM); 61.2% in the assay with NCI-H226 lung (75 µM); 98.7% and 112% in the assay on NCI-H322M lung (10 µM); 91.9% in the assay on NCI-H322M lung (75 µM); 90.1% and 91.6% in the assay on HOP-62 NSCLC (10 µM); 35% in the assay with HOP-62 NSCLC (75 µM). The growth is 86.6% and 54.5% in the assay with NCI-H460 lung (10 µM); 21% with NCI-H460 lung (75 µM); 95.3% and 40.2% in the assay on HOP-92 NSCLC (10 µM); 14.6% in the assay on HOP-92 NSCLC (75 µM); 87.2% and 59.6% in the assay on NCI-H522 lung (10 µM); 0.62% (active) in the assay on NCI-H522 lung (75 µM). The growth was 89.2% in the assay on A549/ATCC NSCLC (10 µM); 46.1% in the assay with A549/ATCC NSCLC (75 µM); 98.4% and 86.1% with 786-0 renal (10 µM); 9.49% (active) in the assay on 786-0 renal (75 µM); 104% and 105% with COLO 205 colon (10 µM); 66.2% in the assay on COLO 205 colon (75 µM). The growth with DU-145 prostate (10 µM) was 111% and 98.7%; in the assay on DU-145 prostate (75 µM) it was -5.07% (active); with K-562 leukemia (10 µM), 103% and 58.3%; with K-562 leukemia (75 µM), 31.8%; with MALME-3M melanoma (10 µM), 98.7% and 88.9%; in the assay with MALME-3M melanoma (75 µM), 43%. In addition, the growth with MDA-MB-231 breast (10 µM) is 99.4% and 104%; in the assay with MDA-MB-231 breast (75 µM) it was 93.5%; with RXF 393 renal (10 µM), 106% and 87.8%; with RXF 393 renal (75 µM) it was 12%; in the assay on SF-268 CNS (10 µM), 87.6% and 69.9%; in the assay on SF-268 CNS (75 µM) it was 34%. Also, the growth in the assay with SF-295 CNS (10 µM) was 100% and 78.8%; in the assay with SF-295 CNS (75 µM), 13.4%; in the assay with SF-539 CNS (10 µM), 87.8% and 72.3%; with SF-539 CNS (75 µM) it was -40.7% (active); in the assay with UACC-257 melanoma (10 µM), 104% and 73.4%; with UACC-257 melanoma (75 µM) it was 28.9%. In addition, the growth in the assay on M14 melanoma was 93.3% and 97.1%.

Regarding `COC(=O)CCP(CCC(=O)OC)c1ccccc1`, the growth in the assay with NCI-H226 lung (10 µM unless noted) was 104%; with NCI-H322M lung (10 µM unless noted) it was 107%; in the assay with HOP-62 NSCLC (10 µM unless noted), 111%; in the assay on NCI-H460 lung (10 µM unless noted), 111%; in the assay on HOP-92 NSCLC (10 µM unless noted), 109%; in the assay with NCI-H522 lung (10 µM unless noted), 102%. In addition, the growth in the assay with A549/ATCC NSCLC (10 µM unless noted) is 96.8%; in the assay on 786-0 renal (10 µM unless noted), 102%; in the assay on COLO 205 colon (10 µM unless noted), 118%; with DU-145 prostate (10 µM unless noted), 110%; with K-562 leukemia (10 µM unless noted), 111%; in the assay with MDA-MB-231 breast (10 µM unless noted), 117%. The growth was 108% with RXF 393 renal (10 µM unless noted); 103% in the assay with SF-268 CNS (10 µM unless noted); 99.4% with SF-295 CNS (10 µM unless noted); 101% in the assay on SF-539 CNS (10 µM unless noted); 99.7% in the assay on UACC-257 melanoma (10 µM unless noted); 101% in the assay on M14 melanoma.

Turning to `CC[C@H](C)[C@H](NC(=O)[C@H]1CCCCN1C)C(=O)N(C)[C@H](C[C@@H](OC(C)=O)c1nc(C(=O)NC23C4C5C2C2C3C4C52C(=O)OC)cs1)C(C)C` (stereo not given in full), the growth was 14.3% in the assay with NCI-H226 lung (10 µM unless noted); 48.3% in the assay on NCI-H322M lung (10 µM unless noted); 21.5% with HOP-62 NSCLC (10 µM unless noted); 12.6% in the assay with NCI-H460 lung (10 µM unless noted); -1.14% (active) in the assay with HOP-92 NSCLC (10 µM unless noted); -16.1% (active) with NCI-H522 lung (10 µM unless noted). Moreover, the growth with A549/ATCC NSCLC (10 µM unless noted) was 7.26% (active); with 786-0 renal (10 µM unless noted) it was 13.7%; with COLO 205 colon (10 µM unless noted) it was -42.8% (active); in the assay on DU-145 prostate (10 µM unless noted) it was -7.13% (active); in the assay on K-562 leukemia (10 µM unless noted) it was 6.1% (active); in the assay with MALME-3M melanoma (10 µM unless noted) it was 56.9%. In addition, the growth was 20.3% in the assay on MDA-MB-231 breast (10 µM unless noted); 34.2% in the assay with RXF 393 renal (10 µM unless noted); 24.9% in the assay with SF-268 CNS (10 µM unless noted); 6.06% (active) with SF-295 CNS (10 µM unless noted); -11.4% (active) with SF-539 CNS (10 µM unless noted); 46.4% in the assay on UACC-257 melanoma (10 µM unless noted). The growth in the assay with M14 melanoma is 10.2%.
